Screen size: about 69,000 compounds; about 8,600 (12%) showed an effect of 50% or more. The list comes from a sample in which strong results are over-represented; it also holds similar structures and randomly drawn compounds.
These compounds were tested on Plasmodium berghei (assay: Screen against P. berghei liver stage (PbLuc), transformed with Luciferase, at 10uM). Conditions: tested at 10 uM.
Type: functional, HepG2

SMILES	INHIBITION
O=C(c1cnc2ccccc2c1)N1CCC2(CCN2c2ncccn2)C1 (stereo not given)	-78.5%
c1cncc(COCC2CN(Cc3ccco3)Cc3nccn3C2)c1 (stereo not given)	-6.39%
CS(=O)(=O)N1CCOC2(CCN(c3nccs3)CC2)c2ccccc21	5.36%
CC(SCCS(C)(=O)=O)c1nc(Cc2ccc(F)cc2)no1 (stereo not given)	12.4%
O=C(NCCc1c[nH]c2ccccc12)C1CCC(Cn2cnnn2)CC1 (stereo not given)	-65.9%
COc1cccc(C(=O)N2C[C@@H](CN(C)CCO)[C@@H](CO)C2)c1C	20.6%
OC1(CNc2cc(C(F)(F)F)nc3ccccc23)CCOCC1	-32.3%
O=S(=O)(NCCCn1cncn1)c1ccc2c(c1)OCCCO2	49%
FC(F)(F)c1ccc(-c2cc(NC3CCNCC3)nc3[nH]ccc23)nc1	18.5%
O=C(c1cc(C2CC2)[nH]n1)N1CCN(Cc2ccccc2)CC1	-26.6%
Cc1nn(C)c(C)c1-c1ccc(=O)n(C(C)C(=O)NC(C)(C)C)n1 (stereo not given)	4.02%
CC1CCCN(Cc2coc(-c3cccc(F)c3)n2)C1 (stereo not given)	18.6%
CCn1nc(C)c2nnn(CC(=O)Nc3ccc(C)cc3)c(=O)c21	29.2%
Cc1ccc(NCc2ccccc2C#N)cc1-n1cnnn1	10.6%
O=C(c1nc(COc2ccc3c(c2)OCO3)no1)N1CCCC1	13.4%
O=C(O)c1cc(-c2cn[nH]c2)cc(S(=O)(=O)N2CCSCC2)c1	-4.927%
O=C(c1ncccn1)N1CCC[C@]2(C[C@H](OCC3CC3)CO2)C1	40.4%
CC(C)OCc1ncn2c1CN(Cc1cccs1)CCC2	15.9%
Cn1ncc2c(N3CCC(F)(F)CC3)nc(-c3ccncc3)nc21	31%
CC(=O)NCCNC(=O)CN1CCCC(Cn2cncn2)C1 (stereo not given)	29.7%
CC(=O)N1[C@H](CN(C)C)C[C@@H]2CN(C(=O)c3cccc(F)c3)CC[C@@H]21	29.9%
CN1CCN(C(=O)c2cc(-c3cccs3)cs2)CC1	-11.4%

SMILES	INHIBITION
CN1C(=O)CN(C(=O)c2ccc(=O)n(C)c2)c2ccccc21	60.5%
CC(C)CC(CNC(=O)NCc1cc[nH]n1)N1CCOCC1 (stereo not given)	52%
Cc1cccc(C(=O)N2C[C@@H]3CCN(c4cccnc4)C[C@@H]3C2)c1	23.3%
CCOc1ncccc1NC(=O)NCC(C)O (stereo not given)	-1.14%
COCCN1CCC(NCc2ccc(C#N)cc2)C1 (stereo not given)	57.4%
CC(C)c1nnc2n1CCN(Cc1ccc3c(c1)OCCO3)C2	-41.4%
CCSCCNc1cc(C)nc2c(C)c(C)nn12	39.9%
CNS(=O)(=O)CCCN1CCN(C(C#N)c2ccccc2)CC1 (stereo not given)	47.3%
COc1cc(C2(C(=O)N3CCN(CC(C)(C)O)CC3)CC2)ccc1C	52.3%
CCCc1n[nH]c(C2CN(CCc3cccs3)CCO2)n1 (stereo not given)	-23.9%
CCCOc1cc(CNC(=O)Nc2ccccn2)ccn1	3.87%
Cc1ccc(NC2CCN(C(=O)c3c(C)oc(C)c3C)CC2)nn1	9.365%
Fc1cccc(CN2CCC(c3noc(-c4cnccn4)n3)CC2)c1F	-11.4%
N#Cc1ccc(NC2CCN(Cc3ccccn3)CC2)c(F)c1	-5.78%
Cc1ncc(CN2CCCC(c3cc(C(F)(F)F)[nH]n3)C2)s1 (stereo not given)	-17.6%
COCCC(=O)N1CCCC(CCC(=O)NCc2cccc(OC)c2)C1 (stereo not given)	9.52%
Cc1oc(-c2cccc(F)c2F)nc1CN(CCO)C(C)C	13.6%
COCCCNC(=O)Nc1cccc(Cl)c1-n1cccn1	-31.5%
CN(C)CCn1c(=O)oc2ccc(NC(=O)N3CCCCCC3)cc21	17.5%
CS(=O)(=O)N[C@@H]1CCN(Cc2nccs2)[C@H]1Cc1ccncc1	30.5%
COc1c(C2CCCN2Cc2nnc(C3CC3)n2C)c(C)nn1C (stereo not given)	5.94%
CC(C)COCC1CN(Cc2ccoc2)Cc2ncn(C)c21 (stereo not given)	9.51%

SMILES	INHIBITION
CCS(=O)(=O)N1CCN(CCn2cccn2)c2nc(C)ccc2C1	26.3%
O=C(CC1CC1)N[C@@H]1CN(Cc2ccncc2)C[C@@H]2CCCO[C@@H]21	33.4%
CC(Cn1ccnc1)NC(=O)NCCc1cccs1 (stereo not given)	-17.08%
CN1C(=O)CO[C@H](c2ccc(NC(=O)c3cccc(F)c3)cc2)[C@H]1CO	38.1%
CNC(=O)CCOC(=O)c1cccc(-n2cccn2)c1	77.7%
CC(=O)N(CCc1nc(-c2cc(C(N)=O)oc2C)cs1)C(C)C	74%
CCc1nc(Cn2ccnc2-c2nccn2C)no1	45.2%
CC(C)C(C)N(Cc1cnc2ccccc2n1)Cc1ccco1 (stereo not given)	47%
c1ccc(CN2C[C@@H]3COC[C@]3(COCc3ccncc3)C2)nc1	48.6%
Cc1ccsc1C(=O)N1CCc2ncc(CN(C)C)n2CC1	62.9%
O=C(Nc1cccnc1)[C@@H]1C[C@H]2OCC[C@H]2N(Cc2ccsc2)C1	-2.84%
COc1cccc(C2(CNC(C)c3nnc(C)o3)CCCC2)c1 (stereo not given)	3.03%
CCn1cnnc1CNC(=O)N1CCN(c2ccccc2O)CC1	36.1%
COCc1cc(CNc2cnn(CC(F)F)c2)ccc1OC	38.2%
Cc1noc(CNc2ccc(CC(=O)N3CCSCC3)cc2)n1	32.5%
C[C@@H]1CN(c2nc(N)nc3c2CCC3)C[C@]1(C)O	8.53%
c1ccc2c(c1)CCN(c1nc(N3CCOCC3)c3nn[nH]c3n1)C2	54%
Cc1nnc(N2CCCC3(CN(Cc4ccncc4)CCO3)C2)o1 (stereo not given)	10.1%
O=C(CCc1cn[nH]c1)N1C[C@@H](CN2CCCCCC2)[C@@H](CO)C1	36.6%
Cc1cccc(CN2CC[C@@H]3[C@@H](CO[C@H]3CNc3ncccn3)C2)n1	18.4%
COc1ccc(OC)c(C2CCN(Cc3nc(C)n4ccccc34)C2)c1 (stereo not given)	45.8%
O=C(NCC1CCCO1)c1csc(Cc2ccccc2)n1 (stereo not given)	-87.7%

SMILES	INHIBITION
c1cc2c(cc1C1(CNC3=NCCN3)CCCC1)OCCO2	27.6%
COCCNc1ccccc1CNC(=O)NCc1ccc(C)s1	64.1%
Cc1nc2cc(=O)[nH]n2c(C)c1CC(=O)Nc1cn[nH]c1	53.9%
CN(Cc1n[nH]c2c1CCC2)c1nc(C2CCCC2)nc2c1CNC2	26.8%
Cc1cnn(CC2CCCN2C(=O)c2cccc(-n3ccc(C)n3)c2)c1 (stereo not given)	-17%
CCOC1Sc2nnc(C)n2N=C1c1ccc(Br)cc1 (stereo not given)	18.2%
C=C(C)Cn1nc(C)c(CN2CCN(C3CCCCC3)C(=O)C2)c1C	13.85%
Cc1ccsc1CN1C[C@@H]2COC[C@]2(CNC(=O)c2ccco2)C1	63.7%
CCOC(=O)COc1ccc(C(C)=O)c(O)c1	38.2%
O=C(c1cccs1)N1CCc2c(nc(N3CCCCC3)[nH]c2=O)C1	37.6%
COc1cccc(CN2CCc3nc(C(=O)NCC(C)C)sc3CC2)c1	84.5%
CC(C)C(NC(=O)NCc1cccnc1N(C)C)c1cccs1 (stereo not given)	17.5%
Cc1nc(C)n(CC2CCCN2Cc2coc(-c3cccs3)n2)n1 (stereo not given)	22.6%
CCc1[nH]c2ccc(CNC(=O)Cc3c(C)nc(N)nc3C)cc2c1C	43.9%
Cc1nnc(N2CC[C@H]3C[C@H](C(=O)N4CCOCC4)O[C@H]3C2)s1	50%
NC(=O)CN1CCCN(C(=O)Cc2ccc(F)c(Br)c2)CC1	14.4%
Cc1cc(CN2CCN(C(=O)NCc3cccs3)CC2)on1	14.1%
CN1CCN(c2ccc(F)cc2NC(=O)NCc2ccon2)CC1	51.6%
CN(Cc1ccsc1)C(=O)Nc1ccc(=O)n(C)c1	47.4%
O=C(c1cscn1)N1CCC(Cc2cnc3[nH]ccc3c2)C1 (stereo not given)	-14.1%
O=C(COc1ccccc1)NCCNC(=O)c1scnc1Cl	23.5%
Cc1ccc(CN2CCc3ncnc(-c4ccc(F)cc4)c3CC2)o1	13.7%

SMILES	INHIBITION
CCC1c2ccsc2CCN1C(=O)NCc1cc(C)on1 (stereo not given)	11.915%
CCN(CCc1ccccc1)Cn1nc(C)c2c(C)onc2c1=O	56.1%
CCN(CC)CC1CCN(Cc2ncc(C(C)(C)C)o2)CC1	47.4%
Cc1ccnc(OC[C@@]23CCO[C@@H]2CCN(C2CCC2)C3)n1	-16.9%
O=C(C1CCCOC1)N1CCCc2ccccc21 (stereo not given)	-21%
Cc1ccc(N2CCCC(c3[nH]ncc3-c3ccccc3)C2)nn1 (stereo not given)	56.2%
Cc1cc(N2CCC(Cc3ccccc3)CC2)nc(-c2ccncc2)n1	71.3%
CC(C)CN1C[C@@H]2C[C@H](C(=O)NCc3cccnc3)[C@H](C1)O2	58.5%
CCCN1CCC(CC(=O)N2CCC(C(O)c3nccn3C)CC2)CC1 (stereo not given)	6.69%
Cc1occc1-c1nc(NC2CCCC2)ncc1-c1ccccn1	62.9%
CCc1[nH]c2c(CNc3nccc(N)n3)cc(F)cc2c1C	55.4%
Cn1cnc2c1CCN(Cc1nc(COc3ccc(F)cc3)no1)C2	53.8%
CC(C)c1nn(C)c(N(C)C)c1CNCc1cscn1	-11%
Cc1ccc(CN(CC(=O)NCC2CCOC2)c2ccc(F)cc2)o1 (stereo not given)	7.39%
CCOC(=O)CCn1cnc2onc(-c3cc(OC)ccc3Cl)c2c1=O	-8.07%
O=C(NCc1cccs1)c1nc2c(o1)CN(C(=O)c1cccnc1)C2	-4.4%
O=C(NCc1cccnc1N1CCc2ccccc2C1)c1cnc[nH]1	-11.6%
CNC(=O)C1(C)CN(c2nc(C)cc(C)n2)CCO1 (stereo not given)	-3.94%
O=C(NCC1CCS(=O)(=O)C1)N1CCN(c2cnccn2)CC1 (stereo not given)	50.3%
CC(=O)Nc1nc(C(=O)Nc2ccc(F)cc2)cs1	31.1%
CNC(=O)CN1C(=O)CCC12CCCN(Cc1cccc(F)c1)C2 (stereo not given)	32.1%
CNS(=O)(=O)c1cccc(CNc2ccc(C#N)cn2)c1	-14.9%
